# In all, about 340,000 compounds went through this assay and about 730 (0.21%) were called active.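 Rule for the calls: active = inhibition above the mean over all tested compounds plus 3 SD (cut at about 21% in these data); inactive = the rest.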 The full list was thinned out, with actives kept by preference.
# Molecular target: Toll-like receptor 9 (Homo sapiens) + Myeloid differentiation primary response protein MyD88 (Homo sapiens) (UniProt Q9NR96+Q99836)
# Assay: inhibitors of TLR9-MyD88 association in cells, primary screen, cell-based, CHO, BLA complementation, fluorescence (AID 504734);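 note: 0% = DMSO only wells and 100% = clavulanate BLA inhibitor control wells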
# Conditions: CHO BLA complementation TLR9-MyD88, CCF4 FRET ratio; at 4.98 µM; hits give high values
# Toll-like receptor 9 (Homo sapiens) + Myeloid differentiation primary response protein MyD88 (Homo sapiens), sequence (Q99836 whole entry, looked up): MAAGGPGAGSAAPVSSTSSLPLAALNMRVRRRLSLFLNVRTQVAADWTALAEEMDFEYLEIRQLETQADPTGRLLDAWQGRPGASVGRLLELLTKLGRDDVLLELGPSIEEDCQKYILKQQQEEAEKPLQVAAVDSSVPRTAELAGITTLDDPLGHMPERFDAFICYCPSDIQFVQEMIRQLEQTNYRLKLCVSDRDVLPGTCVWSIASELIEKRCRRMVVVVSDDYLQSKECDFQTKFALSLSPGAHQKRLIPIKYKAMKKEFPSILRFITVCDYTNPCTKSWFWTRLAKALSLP
# Toll-like receptor 9 (Homo sapiens) + Myeloid differentiation primary response protein MyD88 (Homo sapiens), sequence (Q9NR96 whole entry, looked up): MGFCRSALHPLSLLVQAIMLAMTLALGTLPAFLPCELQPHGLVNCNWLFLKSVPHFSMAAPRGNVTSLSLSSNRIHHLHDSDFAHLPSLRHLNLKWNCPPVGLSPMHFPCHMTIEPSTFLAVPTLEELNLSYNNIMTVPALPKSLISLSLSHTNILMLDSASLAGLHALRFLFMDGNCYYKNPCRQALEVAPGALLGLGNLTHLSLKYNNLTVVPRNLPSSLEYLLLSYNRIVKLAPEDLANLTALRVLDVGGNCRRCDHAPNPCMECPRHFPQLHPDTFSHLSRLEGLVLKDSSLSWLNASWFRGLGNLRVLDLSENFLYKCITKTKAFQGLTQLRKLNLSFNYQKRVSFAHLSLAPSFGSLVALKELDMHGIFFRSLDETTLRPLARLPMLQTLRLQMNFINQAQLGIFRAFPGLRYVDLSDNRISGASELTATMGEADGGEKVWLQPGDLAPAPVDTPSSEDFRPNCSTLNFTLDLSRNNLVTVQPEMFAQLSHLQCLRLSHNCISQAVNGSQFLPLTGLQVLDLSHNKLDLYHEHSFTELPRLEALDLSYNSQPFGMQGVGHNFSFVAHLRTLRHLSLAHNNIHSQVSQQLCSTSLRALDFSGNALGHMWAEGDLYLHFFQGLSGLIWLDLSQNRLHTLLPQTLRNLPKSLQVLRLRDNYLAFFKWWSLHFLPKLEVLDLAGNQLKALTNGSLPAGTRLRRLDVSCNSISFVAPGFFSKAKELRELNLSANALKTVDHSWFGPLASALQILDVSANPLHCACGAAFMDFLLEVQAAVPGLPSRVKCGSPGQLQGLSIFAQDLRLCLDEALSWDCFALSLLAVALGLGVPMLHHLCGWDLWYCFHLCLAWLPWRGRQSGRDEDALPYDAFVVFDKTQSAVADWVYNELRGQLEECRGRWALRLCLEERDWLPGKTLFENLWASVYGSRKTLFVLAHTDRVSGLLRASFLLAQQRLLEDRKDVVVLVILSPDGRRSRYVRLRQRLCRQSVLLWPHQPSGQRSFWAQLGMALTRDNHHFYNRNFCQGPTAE
row,SMILES,inhibition
1,Nc1c(C(=O)c2cccs2)sc2nsc(SCCN3CCCCC3)c12,31.4% (active)
2,C[C@H]1CN([C@@H](C)CO)S(=O)(=O)c2ccc(Br)cc2O[C@H]1CN(C)C(=O)c1cnccn1,5.72% (inactive)
3,Cc1[nH]c2ccccc2c1C(=O)C(=O)NCc1nnnn1-c1cccc(F)c1,7.75% (inactive)
4,COc1ccc(-c2ccc(Nc3ccc(S(=O)(=O)N4CCCC4)cc3)nn2)cc1OC,-1.95% (inactive)
5,CC(=O)COc1ccc2c(-c3ccccc3)cc(=O)oc2c1,3.27% (inactive)
6,COc1cc(/C=C2\CCCc3c2nc2ccccc2c3C(=O)O)cc(Cl)c1O,-7.09% (inactive)
7,O=C(Nc1cccc2ccccc12)NC1CC1,2.15% (inactive)
8,CCn1c(SCC(=O)N2CCCC2=O)nc2ccccc21,-8.17% (inactive)
9,CC1C(=O)N(Cc2cn(Cc3ccco3)nn2)CCS(=O)(=O)N1Cc1ccc(-c2cccc(CO)c2)cc1 (stereo not given),-1.07% (inactive)
10,O=C1c2cccc3c([N+](=O)[O-])ccc(c23)C(=O)N1CC1CCCO1 (stereo not given),56.9% (active)
11,CC1=C(C(=O)OC2CCCCC2)C(c2cccnc2)n2ncnc2N1 (stereo not given),-0.13% (inactive)
12,COc1ccc(NC(=O)/C(Cl)=C(/Cl)S(=O)Cc2ccc(C)cc2)cn1 (stereo not given),36.2% (active)
13,Cc1nc2cc(NC(=O)Nc3cccc(F)c3)ccc2n1C,4.9% (inactive)
14,O=C(CNC(=O)c1ccc(-c2ccccc2)cc1)OCc1ccc(Cl)cc1,-3.72% (inactive)
15,O=C(c1c(Cl)nc2sccn12)N1CCCc2ccccc21,-2.96% (inactive)
16,CCOc1ccc(C2=CC(c3ccccc3)n3ncnc3N2)cc1 (stereo not given),33.7% (active)
17,CCOC(=O)C=Cc1ccc(C(=O)OCC)[nH]1,5.14% (inactive)
18,O=Cc1cn(-c2ccccc2)nc1-c1ccccn1,-5.05% (inactive)
19,Cc1ccc(S(=O)(=O)N2CCCCC2)cc1NC(=O)CCNC(=O)c1ccccc1Cl,-7.91% (inactive)
20,O=C(O)C1CCCN1c1nc(Cl)ccc1[N+](=O)[O-] (stereo not given),-12.8% (inactive)
21,COc1ccccc1-c1n[nH]nc1C1=CC(=O)CC(C)(C)C1,9.73% (inactive)
22,COc1ccc(C2CC(c3ccc(C)cc3)Nc3ncnn32)cc1 (stereo not given),1.5% (inactive)
23,CCN(CC)C(=O)c1sc2nc(-c3ccccc3)ccc2c1N,1.41% (inactive)
24,C[C@H](CO)N1C[C@H](C)[C@@H](CN(C)C(=O)c2cnccn2)Oc2ncc(Br)cc2C1=O,-6.82% (inactive)

row,SMILES,inhibition
1,COCCCn1c(C(=O)NC2CCCCC2)cc2c(=O)n3cccc(C)c3nc21,-12.6% (inactive)
2,CCN1CCCC1CNC(=O)c1ccc2c(c1)NC(=O)/C(=C\c1ccccc1F)S2 (stereo not given),5.07% (inactive)
3,COc1ccc(S(=O)(=O)N2CCCCC2)cc1C(=O)NC1CCS(=O)(=O)C1 (stereo not given),-5.76% (inactive)
4,CSc1ncccc1C(=O)N1CCCC(Nc2ccc(F)c(F)c2)C1 (stereo not given),-7.83% (inactive)
5,O=[N+]([O-])c1ccc(N=NNc2ccc([N+](=O)[O-])cc2)cc1,-10.5% (inactive)
6,O=C(NCCN1CCOCC1)C1CCN(S(=O)(=O)c2ccccc2)CC1,-8.07% (inactive)
7,O=C1NC(Cc2ccccc2)c2nc3ccc(Br)cc3c(=O)n2-c2cc3ccccc3cc21 (stereo not given),4.34% (inactive)
8,O=C(COC(=O)c1c2c(nc3ccccc13)/C(=C\c1cccs1)CCC2)Nc1ccccc1Cl,22% (active)
9,NS(=O)(=O)c1ccc(NC(=O)COC(=O)c2c3c(nc4ccccc24)/C(=C\c2ccc4c(c2)OCO4)CCC3)cc1,25.9% (active)
10,CCN(CC)C(=O)C1=C(C)N(Cc2ccc(OC)cc2)C(=O)C(CC(=O)NCc2ccco2)C1 (stereo not given),7.39% (inactive)
11,O=C(/C=C(O)/C=C/c1ccc(O)cc1)/C=C/c1ccc(O)cc1,42% (active)
12,C#Cc1cc(N2CCN(C(=O)c3ccoc3)CC2)n2nc(-c3cccc(Cl)c3)cc2n1,5.91% (inactive)
13,CN(Cc1ccccc1)C(=O)CCC1CCN(C(=O)c2ccco2)CC1,0.05% (inactive)
14,NC(=O)CSc1nnc(-c2cccc(S(=O)(=O)N3CCOCC3)c2)o1,10.4% (inactive)
15,S=C(NN=Cc1ccccn1)Nc1ccccn1,10.2% (inactive)
16,NC(=O)c1ccc(NC(=O)COC(=O)c2c3c(nc4ccccc24)/C(=C\c2ccc4c(c2)OCO4)CCC3)cc1,8.83% (inactive)
17,Cc1cc2oc3ccc(NCCC4CCCN4C)cc3c(=O)c2cc1C (stereo not given),24.9% (active)
18,COCOCCn1cc(CN2CCS(=O)(=O)N(Cc3ccc(-c4ccc(OC)cc4)cc3)C(CC(C)C)C2=O)nn1 (stereo not given),-1.5% (inactive)
19,O=C(COC(=O)/C=C/c1ccc(Cl)cc1)NC1CCS(=O)(=O)C1 (stereo not given),-13.5% (inactive)
20,N#CCCN(C(=S)Nc1ccc(Cl)c(Cl)c1)C1CCCCC1,11.8% (inactive)
21,CC1(C)CN(Cc2cccnc2)C(=O)[C@H]1CC(=O)Nc1ccc(Br)cc1,-3.44% (inactive)
22,Cc1cc([N+](=O)[O-])ccc1NCc1cccc([N+](=O)[O-])c1,-1.82% (inactive)
23,O=C(NCCCNCc1ccccc1)c1ccc(/C=N/O)nc1,-3.77% (inactive)
24,COc1ccc([C@H]2N[C@]3(CCCN(Cc4ccco4)C3=O)[C@H]3C(=O)N(C)C(=O)[C@@H]23)cc1,-4.25% (inactive)

row,SMILES,inhibition
1,COc1ccccc1/C=C/C(=O)OCC(=O)NC1CCCCCC1,22.6% (active)
2,COc1cc(/C=C(\C#N)c2nc3c(s2)CC(C)CC3)ccc1O (stereo not given),21.5% (active)
3,NC(=S)NN=Cc1ccc(OC(=O)COc2cc(Cl)c(Cl)cc2Cl)cn1,12.2% (inactive)
4,COc1ccc(NC(=O)CCCOc2ccc(C(C)=O)cc2)cc1S(=O)(=O)N1CCCCC1,-6.11% (inactive)
5,CSc1nnc(NC(=O)c2nc(S(=O)(=O)Cc3ccc(C)cc3)ncc2Cl)s1,4.24% (inactive)
6,O=C1CCC(C(=O)OCC(=O)Nc2ccc(OC(F)F)cc2)=NN1,-4.91% (inactive)
7,O=[N+]([O-])c1ccc(C(S(=O)(=O)Cc2ccccc2)S(=O)(=O)Cc2ccccc2)cc1,2.65% (inactive)
8,Cc1ccc(-c2ccc(CN3C(C(C)C)C(=O)N(Cc4cn(CCC5OCCCO5)nn4)CCS3(=O)=O)cc2)cc1 (stereo not given),-5.52% (inactive)
9,Cc1cc2c3ccccc3[nH]c(=O)n2n1,1.06% (inactive)
10,Cc1cc2oc(=O)cc(CN3CCN(Cc4ccccc4)CC3)c2cc1C,-18.4% (inactive)
11,CC(OC(=O)c1ccc(NC(=O)CC#N)cc1)C(=O)Nc1ccc(S(=O)(=O)N2CCCC2)cc1 (stereo not given),0.94% (inactive)
12,CN1OC[C@@H]2CN(S(=O)(=O)c3cccc(C(F)(F)F)c3)[C@H](c3ccc(-c4cc5ccccc5o4)cc3)C[C@@H]21,-0.31% (inactive)
13,COc1ccccc1C1CCN(c2ccc([N+](=O)[O-])cn2)CC1,-2.92% (inactive)
14,NS(=O)(=O)c1ccc(CNC(=O)c2cc(S(=O)(=O)N3CCOCC3)ccc2N2CCCC2)cc1,-5.7% (inactive)
15,COc1ccc(S(=O)(=O)N2CCN(CC(=O)N3CCNC3=O)CC2)cc1OC,7.47% (inactive)
16,CNC(=O)C1CN(C(=O)c2cccc(S(=O)(=O)N3CCc4ccccc43)c2)c2ccccc2O1 (stereo not given),2.33% (inactive)
17,C=CCN1CCN(c2ccncc2S(=O)(=O)N2CCN(C)CC2)CC1,9.55% (inactive)
18,O=C(Nc1ccc(F)cc1)c1ccc(S(=O)(=O)NCc2cccnc2)cc1,-9.53% (inactive)
19,COc1ccc(-c2nc3cnccn3c2NC2CCCCC2)cc1-c1cccc(Cl)c1,40.9% (active)
20,CN=c1scc(-c2cc(OC)ccc2OC)n1/N=C/c1c(C)[nH]c2ccccc12,6.42% (inactive)
21,CC(=O)N(C1=C(Cl)C(=O)c2ccccc2C1=O)c1ccc(C(=O)O)cc1,-8.51% (inactive)
22,CCN(CC(=O)Nc1ccc(NC(C)=O)cc1)C(=O)C1CC(=O)N(c2ccc3c(c2)OCCO3)C1 (stereo not given),-3.12% (inactive)

# Reference: PubChem BioAssay AID504734 (The Scripps Research Institute Molecular Screening Center, 2011)
